Among the data in PubChem BioAssay (NCATS) are activation and Potency values, retold here.

“And” between values parts separate entries of the source, which are not always exact repeats. Equal values may be shown once. Records with an inconclusive call do not appear. The source made the active and inactive calls. Calls come from the whole dose curve; as a rule, active = well fitted activation curve with a large enough effect; inconclusive = small, poorly fitted or top-dose-only effect; inactive = no such curve, though single readings can be large or run the other way.
Potency is the fitted concentration of half-maximal effect.

Sequence of Cellular tumor antigen p53 (Homo sapiens) (P04637 whole entry, looked up): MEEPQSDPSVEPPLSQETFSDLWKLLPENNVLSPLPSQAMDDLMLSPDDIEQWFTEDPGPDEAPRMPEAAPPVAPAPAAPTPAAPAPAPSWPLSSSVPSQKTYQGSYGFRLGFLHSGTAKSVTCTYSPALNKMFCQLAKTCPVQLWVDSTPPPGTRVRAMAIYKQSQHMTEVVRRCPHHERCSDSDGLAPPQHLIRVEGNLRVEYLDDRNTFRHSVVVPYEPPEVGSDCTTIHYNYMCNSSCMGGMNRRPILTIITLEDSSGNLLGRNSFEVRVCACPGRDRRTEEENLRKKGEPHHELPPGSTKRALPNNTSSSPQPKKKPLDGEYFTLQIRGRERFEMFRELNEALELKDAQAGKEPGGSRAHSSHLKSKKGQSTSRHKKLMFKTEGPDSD

The assay has as its target Cellular tumor antigen p53 (Homo sapiens) (UniProt P04637). Briefly: Primary qHTS for small molecule compounds that upregulate eGFP-tagged delta133p53alpha (in N-terminal) cells. (AID 2060322).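 For activation: series mostly up to about 56 µM; 0% = DMSO vehicle and 100% = reference activator.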 Note: nearly all actives have a fitted effect of over 75% in size. The following applies: NCI-H358 eGFP-delta133p53alpha fluorescence, 24 h; activation: stronger effect = higher value. In a few lines:
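NCI-H358 cells pre-induced 24 h with 10 ng/ml doxycycline to express N-terminal eGFP-delta133p53alpha, then dosed 24 h at 37C without doxycycline; fixed, Hoechst-stained, GFP intensity by laser scanning cytometry, normalized to DMSO (0%) and 57.5 uM 5-azacytidine (100%).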
In general terms: In qHTS, concentration-response curves come from the screen itself.
Take `c1cc2c(c(N3CCNCC3)c1)OCCO2`: the activation was -12.6% (inactive). Same read-out and setting: in the case of `Clc1ccccc1N1CCNCC1` it was 28.8% (inactive). Regarding `Clc1ccc(C(c2ccc(Cl)cc2)C(Cl)(Cl)Cl)cc1`, the activation was -11.9% (inactive). On the same count and under the same terms, as for `CCC(C(N)=O)N1CCCC1=O` (centres undefined), the figure is -3.35% (inactive).

On to `CCN(Cc1ccc(Cl)nc1)/C(=C/[N+](=O)[O-])NC`, for which the activation was -24.3% (inactive). In the case of `C[C@H](N)[C@H](O)c1ccc(O)c(O)c1`, the activation was -36.8% (inactive). The same measure, in the same setting: as for `CCOC(C(=O)OCCN(C)C)(c1ccccc1)c1ccccc1`, the figure is -3.95% (inactive). Same read-out and setting: in the case of `CC[N+]1(C)CCCC(OC(=O)C(O)(c2ccccc2)c2ccccc2)C1` (centres undefined) it was 8.47% (inactive).

Take `CCN(CCO)CCn1c(Cc2ccccc2)nc2c1c(=O)n(C)c(=O)n2C`: the activation was 16.7% (inactive).

In the case of `CC1=C2C[C@@H]3[C@@H](CC=C4C[C@@H](O)CC[C@@]43C)[C@@H]2CC[C@]12O[C@H]1C[C@H](C)CN[C@H]1[C@H]2C`, the activation was 14% (inactive).

Turning to `Nc1ccc(Cl)cc1N`, the Potency was 22.4 µM (active). Consider `O=C1OC(CCN2CCCCC2)OC1(c1ccccc1)c1ccccc1` (centres undefined), for which the activation was -20.9% (inactive). On to `CC=C(C)C(=O)O[C@H]1C(C)=C2[C@@H]3OC(=O)[C@@](C)(O)[C@@]3(O)[C@@H](OC(=O)CCC)C[C@](C)(OC(C)=O)[C@@H]2[C@@H]1OC(=O)CCCCCCC`, for which the activation is -0.0676% (inactive).

As for `CC(Cc1ccccc1)NCc1ccccc1Cl` (centres undefined), the activation was 16.4% (inactive). Still for that read-out and setting: as for `C#CC(O)(C=CCl)CC` (centres undefined), the figure is 19.8% (inactive); as for `O=[N+]([O-])c1ccc([As](=O)(O)O)cc1`, -14.2% (inactive). With `O=C1NCN(c2ccccc2)C12CCN(CCCOc1ccc(F)cc1)CC2`, the activation is 0.837% (inactive). On the same count and under the same terms, as for `CCOC(=O)c1cncn1[C@H](C)c1ccccc1`, the figure is -12.5% (inactive).

`CCO/N=C(\CC)C1=C(O)CC(c2c(C)cc(C)cc2C)CC1=O` (centres undefined): the activation was 16.7% (inactive). For the compound `Cc1ccc2c(c1)C1CN(C)CCC1N2` (centres undefined), the activation was 0.837% (inactive). On the same count and under the same terms, as for `Clc1ccc(CO/N=C(\Cn2ccnc2)c2ccc(Cl)cc2Cl)c(Cl)c1`, the figure is -8.37% (inactive); as for `C1CN2CCC1CC2`, -19.2% (inactive); as for `ClCc1cccc(Cl)c1`, 5.02% (inactive).

Regarding `CC[N+]1(CC)CCC(OC(=O)C(O)(c2ccccc2)c2ccccc2)C1` (centres undefined), the activation is -15.3% (inactive). Same read-out and setting: as for `Cc1cccc(Cc2cnc[nH]2)c1C`, the figure is -0.837% (inactive).

In the case of `COP(=S)(OC)SCN1C(=O)c2ccccc2C1=O`, the Potency was 21.9 µM (active). Take `CC(Cc1ccc2c(c1)OCO2)NO` (centres undefined): the activation was -3.95% (inactive). Still for that read-out and setting: as for `O=C1CN2CCOC2(c2ccccc2Cl)c2cc(Cl)ccc2N1` (centres undefined), the figure is 14.2% (inactive); as for `Clc1ccc(COC(Cn2ccnc2)c2ccc(Cl)cc2Cl)cc1` (centres undefined), 24.3% (inactive) and 15.7% (inactive); as for `CCC(=O)O[C@@H]1C=C2CCC3C(CCC4(C)C3CC[C@@H]4OC(=O)CC)C2CC1` (some centres undefined), 6.21% (inactive).

For `COc1cc(CC(C)N)cc(OC)c1OC` (centres undefined), the activation is -10.7% (inactive). Same read-out and setting: in the case of `O=C1OC(c2ccc(O)c(S(=O)(=O)O)c2)(c2ccc(O)c(S(=O)(=O)O)c2)c2c(Br)c(Br)c(Br)c(Br)c21` it was 25.4% (inactive). With `CCCN(CCC)CCc1c[nH]c2ccccc12`, the activation was 22% (inactive). Same read-out and setting: as for `CN1C(=O)CN=C(c2ccccc2)c2cc([N+](=O)[O-])ccc21`, the figure is -19.8% (inactive). On to `O=c1[nH]c2cc(Cl)ccc2n1C1CCNCC1`, for which the activation was 9.6% (inactive). Same read-out and setting: in the case of `COC(=O)C(Cl)C(=O)OC` it was -13.4% (inactive); in that of `[N-]=[N+]=CC(=O)OC[C@H](N)C(=O)O`, 5.02% (inactive). On the same count and under the same terms, as for `NC1=NC(=O)C(c2ccccc2)O1` (centres undefined), the figure is 0.565% (inactive); as for `CNCC(=O)c1ccc(O)c(O)c1`, 8.47% (inactive).
